# ELG1 genotox: inducers of genotoxicity in HEK293T ELG1-luciferase cells; HEK293T ELG1-luciferase reporter, luminescence, 16 h; Potency, µM (doses to about 46 µM), usual class: activators; 330,000 tested, 1.3% active; AID 504466; further: nearly all actives have a fitted effect of over 60% in size
#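 DMSO vehicle served as control against compound-treated ELG1-luciferase HEK293T cells; exposure lasted 16 hr at 37 °C and 5% CO2, followed by ONE-Glo luminescence detection after 30 min.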
# NPC1 promoter act: activates the NPC1 promoter; Huh7 NPC1 promoter luciferase reporter, 24 h; Potency, µM (titrated, usually from 9.22 µM), usual class: activators; 320,000 tested, 2.4% active; AID 485313; further: nearly all actives have a fitted effect of over 60% in size
#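 Luciferase expression driven by the NPC1 promoter was measured in stably transfected Huh7 cells after a 24 h compound incubation, using a luciferase reagent and a luminescence read.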
# SMN2 splice enh: SMN2 splice variant enhancement. HEK293 SMN2-luciferase splicing reporter, luminescence, 30-36 h. Potency, µM (series often up to 46.1 µM), hits mostly activators. 210,000 tested, 2.8% active; further: nearly all actives have a fitted effect of over 55% in size
#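 qHTS luciferase splicing reporter: luminescence rises when SMN2 exon 7 is included in transfected HEK293 cells. Compound exposure lasted 30-36 h at 37C, with 4.5 mM final sodium butyrate as control, followed by a ONE-Glo read.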
# Rab9 promoter act: Rab9 promoter activation; 320,000 tested, 2.8% active; AID 485297; Potency, µM (highest dose often 9.22 µM), most hits filed as activators; Huh7 Rab9 promoter-luciferase reporter, luminescence, 24 h; further: nearly all actives have a fitted effect of over 60% in size
#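 Cells were plated at 1500 per well in reduced-serum medium with 10% FBS and left 2 h. Compound in DMSO was then added for 24 h at 37 °C. Reporter signal was read by luminescence after 10 min with luciferase detection reagent.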
# FLuc modulator: counter-screen for miR-21 project: firefly luciferase inhibitors or activators. P08659. purified FLuc, Km substrates, luminescence inhibition. Potency, µM (titrated, usually from 57.5 µM), usual class: inhibitors. 360,000 tested, 6.9% active; further: nearly all actives have a fitted effect of over 55% in size
# Target sequence (P08659 whole entry, looked up): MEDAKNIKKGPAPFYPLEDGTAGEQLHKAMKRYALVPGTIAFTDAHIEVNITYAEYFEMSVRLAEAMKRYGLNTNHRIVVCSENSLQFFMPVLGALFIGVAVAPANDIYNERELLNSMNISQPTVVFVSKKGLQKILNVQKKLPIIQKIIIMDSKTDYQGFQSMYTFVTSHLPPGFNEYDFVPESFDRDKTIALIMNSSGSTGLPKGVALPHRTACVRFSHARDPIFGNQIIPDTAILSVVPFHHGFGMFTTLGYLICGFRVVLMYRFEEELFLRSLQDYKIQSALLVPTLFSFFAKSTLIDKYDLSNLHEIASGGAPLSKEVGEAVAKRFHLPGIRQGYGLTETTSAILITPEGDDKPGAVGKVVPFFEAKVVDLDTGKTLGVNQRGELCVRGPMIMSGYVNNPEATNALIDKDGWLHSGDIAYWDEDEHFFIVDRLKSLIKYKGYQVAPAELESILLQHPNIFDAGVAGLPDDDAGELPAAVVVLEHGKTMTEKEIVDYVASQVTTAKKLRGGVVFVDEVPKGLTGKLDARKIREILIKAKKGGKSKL
#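 Purified P. pyralis luciferase, 10 nM final, with Km-level 10 uM D-luciferin and 10 uM ATP in 50 mM Tris acetate pH 7.5, 10 mM Mg acetate, 0.01% Tween-20, 0.05% BSA; 6-point qHTS titration about 60 µM downward; luminescence read.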
# Luc counter: blocks Kinase-Glo luciferase, a counter-screen artifact. Kinase-Glo luciferase, ATP luminescence, 8 min. Potency, µM (series often up to 38.3 µM), actives largely listed as inhibitors. 200,000 tested, 0.28% active. AID 1379; further: nearly all actives have a fitted effect of over 60% in size
#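 Luminescence was the read-out, taken after 8-minute incubation at ambient temperature. Luciferase turned over luciferin with 10 uM ATP in imidazole pH 7.2 buffer containing KCl, MgCl2, Tween 20 and BSA.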
# Numbers stand for hits; . = inactive; ? = inconclusive; / = not tested or not shown; ! = repeats disagree; [ ] = remark or other dose. Shown are actives, neighbours in structure and some others; about 7.3% of the full set was active somewhere. The call rests on the fitted dose curve; in most records, active means well fitted curve in the direction sought with a large enough effect; inconclusive means small, poorly fitted or top-dose-only effect, or another doubt; inactive means no such curve, though single readings can be large; an effect the other way counts as inactive or inconclusive.
SMILES,ELG1 genotox,NPC1 promoter act,SMN2 splice enh,Rab9 promoter act,FLuc modulator,Luc counter
CN(C)c1ccc(-c2cc(NCc3ccccc3)ncn2)cc1,/,/,0.79µM,/,/,.
CC1=NN(c2ccccc2)C(=O)C1C=Nc1ccc(N(C)C)cc1 (stereo not given),.,.,/,.,?,/
O=[N+]([O-])c1ccc(O)c(/C=N/Nc2ccccc2Cl)c1,?,1.4µM,13µM,?,4.8µM,.
Cc1ccc(-c2nc(-c3cccnc3)no2)cc1,/,/,10µM,/,1.51µM,.
COc1cccc(C(=O)Nc2cccc3ccccc23)c1,.,.,/,.,.,/
CC(C)NC(=O)c1cnc2sc(N3CCCCCC3)nn2c1=O,/,/,/,/,.,/
Cc1nn(-c2ccccc2)c(N)c1-c1ccccc1,.,?,13µM,3.2µM,13µM,.
CCc1nnc(NC(=S)Nc2ccccc2)s1,.,?,22µM,?,?,.
Cn1c(SCC(=O)NCCc2ccccc2)ncc(C(=O)Nc2ccccc2)c1=O,.,.,/,.,.,/
NC(=O)Cn1cnc2c(nnn2-c2cccc(Cl)c2)c1=O,.,.,/,.,.,/
Cc1csc(NC(=O)CSc2nc3nc(C)cc(C)n3n2)n1,.,.,/,.,.,/
CC(C)C1=CC2=CCC3[C@@](C)(CCC[C@@]3(C)C(=O)O)C2CC1 (stereo not given in full),/,/,.,/,/,.
CCCCCC(=O)N/N=C/c1ccc(N(C)C)cc1,?,?,?,?,12µM,.
Nc1ccc(S(=O)(=O)NC2(C(F)(F)F)NC(=O)N(c3ccc(F)cc3)C2=O)cc1 (stereo not given),.,.,/,.,.,/
CC(=O)Nc1ccccc1,.,/,.,/,/,.
CCc1ccc(C(=O)CC2(O)C(=O)N(Cc3ccc(C)cc3)c3ccccc32)cc1 (stereo not given),/,/,.,/,7.6µM,/
CC(C)C(=O)OCC(=O)Nc1ccc(N=Nc2ccccc2)cc1,21µM,2.5µM,11µM,0.79µM,?,.
CCC(CC)C(=O)Nc1nc(-c2ccc3c(c2)CCN3C(=O)C2CC2)c(C)s1,.,.,.,.,.,.
COc1ccc(-c2cc3nc(C)c(CCC(=O)NCc4ccco4)c(C)n3n2)c(OC)c1,.,.,.,.,.,.
CC(=O)Nc1cccc(C(=O)N/N=C/c2ccccc2F)c1,7.3µM,3.2µM,?,0.79µM,1.3µM,?
CC(C)=NNc1nc2sc3c(c2c(=O)[nH]1)CC(C)(C)OC3,.,.,.,.,15µM,.
COc1ccccc1-c1noc(-c2ccccc2C(=O)NCC2CCCO2)n1 (stereo not given),.,.,/,.,15µM,/
O=C(Nc1ccccc1NC(=O)c1ccc(F)cc1)c1ccc(F)cc1,.,.,/,.,.,/
O=C(c1ccc(Cl)cc1)N1CCC(c2nc(-c3cccs3)no2)CC1,.,.,.,.,.,.
Nc1c(-c2ccc3c(c2)OCCO3)oc2ccccc2c1=O,10µM,?,/,?,9.5µM,/
SMILES,ELG1 genotox,NPC1 promoter act,SMN2 splice enh,Rab9 promoter act,FLuc modulator,Luc counter
O=C(Nc1nccs1)c1ccc(Br)o1,.,.,11µM,?,?,.
O=C(NCc1ccc2c(c1)OCO2)C(=O)NCC1OCCCN1S(=O)(=O)c1cc(F)ccc1F (stereo not given),.,.,/,.,.,/
C=CCn1cccc(C(=O)Nc2ccc(C)c(Cl)c2)c1=O,?,2.5µM,/,?,9.5µM,/
COC(=O)c1nnn(-c2ccccc2)c1N,.,.,.,.,.,.
CC1=C(C(=O)OC(C)C)C2(O)C(=O)c3ccccc3C2(O)N1 (stereo not given),.,.,.,.,.,.
Cc1nnc(SCc2cc([N+](=O)[O-])cc3c2OCOC3)n(N)c1=O,.,.,.,.,.,.
Cc1cccc(C(=O)Nc2cc(NC(=O)c3cccs3)ccc2C)c1,.,.,/,.,?,/
O=c1cc(-c2ccc(O)cc2)oc2ccc(O)cc12,.,?,?,3.5µM,12µM,.
CCOC(=O)c1ccc(N=c2scc(C)n2CC)cc1,?,?,25µM,2µM,11µM,.
COc1ccc(NC(=O)c2cc(-c3ccc(OC)c(OC)c3)on2)cc1OC,.,.,.,.,.,.
CN(C)c1ccc(-c2ccncc2)cc1,?,.,?,.,?,.
O=Nc1ccc(NOC(=O)c2ccc(Br)cc2)cc1,.,.,.,.,0.076µM,.
Cc1cccc(C2Nc3ccccc3C(=O)N2CCc2ccccc2)n1 (stereo not given),.,.,?,.,?,.
Cc1cc(C)n2nc(C(=O)Nc3ccc4c(c3)OCO4)nc2n1,?,.,?,.,24µM,?
Cc1ccc(NC(=O)c2ccc(OCC3CCCO3)cc2)nc1 (stereo not given),?,1.8µM,/,1µM,4.8µM,/
CCc1nnc(NC(=O)c2ccc3c(c2)C(=O)N(C(C)(C)C)C3=O)s1,?,3.5µM,?,3.2µM,2.7µM,.
CC(=O)Nc1scc(C)c1-c1nc2ccccc2s1,.,.,/,.,.,/
COc1cc(/C=N\Nc2cc(=O)n(C)c(=O)n2C)ccc1O,.,.,.,.,?,.
O=C(CNC(=O)c1ccco1)Nc1ccc2c(c1)OCCO2,1.16µM,1.78µM,/,1µM,6.01µM,/
Cc1ccc(NC(=O)c2ccccc2OCC(=O)Nc2ccccc2F)cc1S(=O)(=O)N(C)C,.,.,/,.,7.57µM,/
COc1ccc(CCNC(=O)COc2cc(=O)n(C)c3ccccc23)cc1OC,.,.,.,.,.,.
COc1ccc(/C=C2\SC(=S)N(CCC(=O)NCCCn3ccnc3)C2=O)cc1,.,.,/,.,19µM,/
CCc1ccc(C(=O)COC(=O)c2n[nH]c3ccccc23)cc1,.,1.8µM,.,0.89µM,3µM,.
Nc1nonc1C(=O)N/N=C/c1cccc([N+](=O)[O-])c1,.,.,.,.,12µM,.
CS(=O)(=O)N1CCN(Cc2cc(=O)n3ccsc3n2)CC1,.,.,/,.,.,/
SMILES,ELG1 genotox,NPC1 promoter act,SMN2 splice enh,Rab9 promoter act,FLuc modulator,Luc counter
CC(=O)c1cccc(NC(=O)c2ccc(NS(C)(=O)=O)cc2)c1,.,.,.,.,.,.
Cc1cccc(CSc2nc3cccnc3n2Cc2ccc(C(=O)NCc3ccco3)cc2)c1,/,/,/,/,19µM,/
COCC(C)n1c(C)cc(C(=O)COC(=O)c2ccc3ncsc3c2)c1C (stereo not given),?,.,.,.,17µM,.
COC(=O)c1cc(NC(=O)C2COc3ccccc3O2)ccc1Cl (stereo not given),.,.,.,.,.,.
Clc1ccc(CSc2nnc(-c3ccc4c(c3)OCO4)o2)cc1,.,.,.,.,?,.
COc1ccccc1C(=O)Nc1nc2cc3c(cc2s1)OCCO3,2.1µM,?,/,0.71µM,0.67µM,/
